# Compound activity from PubChem.
# Six1-Eya2 inh = blocks human Six1 binding to Eya2 | AlphaScreen GST-Six1/His-Eya2 binding, biochemical; stronger effect = lower value | activity change, % (test concentration not listed) | actives 0.56% (n = 360,000) | AID 651725; in the data active means activity change below about -65%; inconclusive means mostly about -30% to -63%; further: on the % scale 0 is the no-effect control and ±100 the full control effect
#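 GST-Six1 + His-Eya2 (5X stock: 250/500 nM); Tris pH 8.0, 300 mM NaCl, 0.05% BSA, 0.02% Tween 20; GSH donor/Ni acceptor beads; 1 h 37 °C dark; AlphaScreen readout.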
# CtBP-E1A blk = inhibitors of CtBP/E1A interaction; AlphaScreen GST-E1A/His-CtBP binding, 1536-well; stronger effect = lower value; activity change, % (no concentration beside the values); actives 0.49% (n = 340,000); AID 651724; in the data active means activity change below about -65%; inconclusive means mostly about -30% to -63%; further: on the % scale 0 is the no-effect control and ±100 the full control effect
#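 Steps: dispense buffer (Tris pH 8.0, NaCl 300 mM, TCEP 1 mM, BSA, Tween 20); add 5X protein mix (GST-E1A, His-CtBP, 125 nM each); pin 23 nL compound; 2 h at 37 °C, dark; add 5X beads (50 ug/mL); 1 h; read.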
# BAZ2B inh = blocks human BAZ2B; Q9UIF8; AlphaScreen BAZ2B-H3K14Ac peptide displacement; Potency, µM (doses to about 114 µM), for inactives: at the top dose activity change, negative = inhibition, actives largely listed as inhibitors; actives 4.4% (n = 360,000); further: potency means the concentration at half of the fitted maximal effect; on the % scale 0 is the no-effect control and ±100 the full control effect; nearly all actives have a fitted effect of over 60% in size
#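 BAZ2B (50 nM) with biotin-H3(5-23)K14Ac peptide (50 nM) in PBS pH 7.4, 0.01% Tween-20, preformed 30 min, then compound 30 min at room temperature; top concentration 110uM. AlphaScreen streptavidin donor/nickel chelate acceptor beads (10 ug/mL final), 20 min dark, signal read.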
# HP1b binding inh = inhibitors of HP1-beta chromodomain binding to methylated histone tails; AID 540317; actives 0.56% (n = 390,000); AlphaScreen HP1-beta / biotin-H3K9me3 peptide binding; Potency, µM (titrated, usually from 114 µM), for inactives: at the top dose activity change, negative = inhibition, most hits filed as inhibitors; further: potency means the concentration at half of the fitted maximal effect; nearly all actives have a fitted effect of over 70% in size
#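 Compound inhibition of the preformed complex between 50 nM HP1-beta and 50 nM biotinylated H3K9me3 peptide was read by AlphaScreen. Buffer was PBS pH 7.4 with 0.01% Tween-20. Incubations ran 30 min at room temperature, with 10 ug/mL donor/acceptor beads.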
# G9a block = blocks human histone lysine methyltransferase G9a; G9a H3K9 monomethylation, AlphaScreen, 2 h; AID 504332; Q96KQ7; actives 8.8% (n = 350,000); Potency, µM (doses to about 102 µM), inactives show at the top dose activity, negative = inhibition, actives largely listed as inhibitors; further: potency means the concentration at half of the fitted maximal effect; on the % scale 0 is the no-effect control and ±100 the full control effect; nearly all actives have a fitted effect of over 75% in size
#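 Using a bead-based AlphaScreen, monomethylated H3K9 product from 2 h room-temperature reactions (G9a 20 nM, peptide 500 nM, SAM 20 uM) was detected with 0.5 ug/mL rabbit anti-H3K9me1 antibody.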
# JMJD2A Tudor inh = inhibitors of human JMJD2A Tudor domain. Potency, µM (series often up to 114 µM), for the others: at the top dose activity change, negative = inhibition, actives largely listed as inhibitors. actives 4.4% (n = 390,000). O75164. AID 504339. AlphaScreen JMJD2A-Tudor / H3K4me3 peptide binding; further: potency means the concentration at half of the fitted maximal effect; on the % scale 0 is the no-effect control and ±100 the full control effect; nearly all actives have a fitted effect of over 50% in size
# Target sequence (O75164 whole entry, looked up, the tested form may be a part): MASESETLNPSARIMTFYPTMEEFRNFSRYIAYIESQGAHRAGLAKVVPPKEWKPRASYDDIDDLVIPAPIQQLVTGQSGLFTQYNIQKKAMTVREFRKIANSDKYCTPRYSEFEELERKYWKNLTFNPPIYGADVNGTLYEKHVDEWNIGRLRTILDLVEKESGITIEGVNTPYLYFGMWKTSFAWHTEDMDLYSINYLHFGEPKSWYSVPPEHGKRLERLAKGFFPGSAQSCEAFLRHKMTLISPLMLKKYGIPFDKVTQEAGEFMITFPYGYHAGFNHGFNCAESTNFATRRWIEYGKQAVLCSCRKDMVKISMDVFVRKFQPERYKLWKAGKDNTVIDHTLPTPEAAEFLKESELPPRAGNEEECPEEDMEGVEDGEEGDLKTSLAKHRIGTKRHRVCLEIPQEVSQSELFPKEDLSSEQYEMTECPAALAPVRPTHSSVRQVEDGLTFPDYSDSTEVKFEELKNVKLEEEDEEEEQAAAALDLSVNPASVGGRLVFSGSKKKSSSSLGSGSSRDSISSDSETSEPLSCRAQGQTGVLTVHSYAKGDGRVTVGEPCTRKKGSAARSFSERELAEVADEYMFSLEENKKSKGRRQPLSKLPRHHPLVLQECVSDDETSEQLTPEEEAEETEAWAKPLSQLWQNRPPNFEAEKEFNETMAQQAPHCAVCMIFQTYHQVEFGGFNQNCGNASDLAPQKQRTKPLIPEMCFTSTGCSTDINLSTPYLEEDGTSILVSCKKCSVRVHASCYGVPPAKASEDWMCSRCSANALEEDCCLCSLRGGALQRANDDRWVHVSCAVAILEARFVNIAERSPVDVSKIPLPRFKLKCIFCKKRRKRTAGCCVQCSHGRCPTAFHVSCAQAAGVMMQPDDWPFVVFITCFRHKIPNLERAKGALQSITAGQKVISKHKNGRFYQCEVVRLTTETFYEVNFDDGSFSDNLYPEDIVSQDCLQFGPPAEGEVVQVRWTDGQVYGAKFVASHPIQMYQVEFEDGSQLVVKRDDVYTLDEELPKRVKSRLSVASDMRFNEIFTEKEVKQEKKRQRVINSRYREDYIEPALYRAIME
# Active calls of the source: *; ? = inconclusive; . = no result shown; [ ] = remark or other dose. Sampled rows, rich in hits. Any-hit rate of the full collection: about 10%. Unless noted, the call rests on the fitted dose curve; in most records, active means well fitted inhibition curve with a large enough effect; inconclusive means small, poorly fitted or top-dose-only effect; inactive means no such curve, though single readings can be large or run the other way.
SMILES,Six1-Eya2 inh,CtBP-E1A blk,BAZ2B inh,HP1b binding inh,G9a block,JMJD2A Tudor inh
Cc1ccc2nc(-c3cccc(NC(=O)CSc4ccc(Cl)cc4)c3)oc2c1,.,.,-2.4%,33.4%,14.7%[59 µM],-8.2%
CC(/C=C/c1ccccc1)=N\Nc1ccccc1[N+](=O)[O-],?,?,2.24µM*,3.98µM*,0.891µM*,10µM*
O=S(=O)(c1ccc(-n2cnnn2)cc1)N1CCN(c2cccc(Cl)c2)CC1,.,.,4.0%,22.6%,7.5%[59 µM],-13.8%
CC(C)n1cnc2cc(NCc3ccccc3O)ccc21,-8.7,-3.8,?,5.7%,.,-20.8%
Cc1cc(S(=O)(=O)N2CCN(c3ccccc3F)CC2)ccc1-n1cnnn1,-3.4,-10.5,?,26.8%,50.1µM*,-13.0%
COc1ccc(N2CCN(Cc3cc(=O)c(OCC(=O)NC4CCCC4)co3)CC2)cc1,2.2,-7.9,8.7%,8.8%,56.2µM*,-12.2%
O=C(NNC(=O)c1cc2ccccc2o1)c1ccc(F)cc1,6.9,-2.8,-3.5%,25.4%,-7.8%[0.501 µM],-6.2%
COc1ccccc1NS(=O)(=O)c1cc(NC(=O)CCC2CCCC2)ccc1N1CCOCC1,4.6,7.1,?,36.2%,1.41µM*,-14.8%
Cc1cccc(C)c1NC(=O)CNc1ncnc2sc(C)c(C)c12,3.8,-3.1,-15.2%,27.3%,13.4%[59 µM],9.1%
CCN1C(=NCCc2c[nH]c3ccccc23)N[C@@H](c2ccccc2)[C@H](C(=O)OC)[C@H]1C,-2.3,-11.7,?,1.5%,79.4µM*,?
COc1ccc(/C=C2\SC(=N)N(c3nccs3)C2=O)cc1OC,-29.3,-20.7,0.1%,8.6%,-16.6%,?
Oc1cc(Br)ccc1C=Nc1ccc(N2CCCCC2)cc1,-1.7,-8.5,?,61.0%,44.7µM*,-21.4%
Cc1ccc2c(=O)cc(C(=O)N(Cc3ccc(C(C)(C)C)cc3)C3CCS(=O)(=O)C3)oc2c1 (stereo not given),.,.,-27.4%,52.1%,-28.9%[59 µM],-19.8%
CC1Cc2ccccc2N1C(=O)CNc1cccc(S(=O)(=O)N2CCCC2)c1 (stereo not given),-8.5,-7.9,?,-21.9%,50.1µM*,6.31µM*
COC(=O)Nc1sc2c(c1C(=O)NC1CC1)CCCCCC2,-0.5,2.6,-22.7%,-7.8%,?,-15.1%
FC(F)(F)c1cnc(C(c2ccccn2)c2ncn[nH]2)c(Cl)c1 (stereo not given),-88.5*,?,2.51µM*,28.4%,43.6%,15.8µM*
Cc1ccc(-n2nc(C(=O)N3CCN(c4cc(Cl)ccc4C)CC3)c3c4ccccc4n(C)c3c2=O)cc1,.,.,.,25.8%,5.2%[59 µM],-7.0%
O=c1cnc2cncnc2n1Cc1ccccc1Cl,.,.,.,.,6.8%[0.501 µM],.
O=C(c1ccco1)N1CCc2[nH]nc(-c3ccccc3)c2C1,5.8,.,-32.6%,42.4%,79.4µM*,-15.3%
CC(=O)N1CCN(C(=O)c2oc3ccccc3c2C)CC1,-2.3,2.9,-19.3%,14.5%,39.7%,-13.1%
COc1ccc(OCCCN2CCc3ccccc3C2)cc1,-13.1,-22.8,-7.4%,28.1%,-22.8%,-21.9%
Cc1ccc(CNC(=O)C2CCN(S(=O)(=O)N3CC(C)CC(C)C3)CC2)cc1 (stereo not given),4.4,3.1,-10.8%,17.6%,-4.8%,-11.8%
COc1ccc(S(=O)(=O)c2c(Nc3cccc(C)c3C)sc(C(=O)c3ccccc3)c2N)cc1,.,.,-19.1%,24.3%,-4.0%[59 µM],-25.2%
CCOc1cc(C=O)cc(N=Nc2cccc([N+](=O)[O-])c2)c1O,-14.9,-12.3,25.1µM*,?,44.7µM*,?
CC[n+]1c(/C=C(/C)SC)sc2ccccc21,-2.1,5.3,?,41.6%,44.7µM*,-15.1%
SMILES,Six1-Eya2 inh,CtBP-E1A blk,BAZ2B inh,HP1b binding inh,G9a block,JMJD2A Tudor inh
CC1(C(=O)Nc2ccc(Cl)c(Cl)c2)CCN1C(=O)CCC1CCCC1 (stereo not given),15.3,21.6,.,.,.,.
CCOC(=O)/C=C(\C)Sc1cc(=O)oc2ccccc12,3.6,6.5,26.7%,106.8%,13.8%[59 µM],-7.6%[57.1 µM]
COc1ccccc1C(=O)Oc1c(Sc2ccccc2)c(C)nn1-c1ccccc1,.,.,26.2%,91.0%,-27.7%[59 µM],28.3%
O=[N+]([O-])c1cc(Cc2ccccc2)cc(C=Nc2ccc(N3CCOCC3)cc2)c1O,-15.3,-0.1,39.8µM*,?,-13.6%[59 µM],56.2µM*
Cn1c(=O)[nH]c(=O)c2c1nc(NN)n2CCOc1ccccc1,?,-13.2,-35.0%,9.4%,11.2µM*,?
CC1(C)CC(=O)C(=CN2CCN(C(=O)c3ccco3)CC2)C(=O)C1,13.5,10.9,3.3%,50.7%,?,-0.7%
O=S(=O)(c1ccccc1)N1CCC(N2CCCCCC2)CC1,1.2,0.8,?,?,?,3.98µM*
CN=c1scc(-c2cccs2)n1/N=C/c1ccc(O)c(O)c1O,-77.0*,-88.3*,25.1µM*,5.01µM*,7.94µM*,25.1µM*
COc1cc(OC)c(NC(=O)CC(C)S(=O)(=O)c2ccc3c(c2)NC(=O)CO3)cc1Cl (stereo not given),.,.,-11.6%,25.6%,-30.5%[59 µM],-17.2%
CCOC(=O)CSc1nc(-c2ccc(C)cc2C)cc(-c2ccccc2)c1C#N,.,.,84.2%,221.6%,192.1%[59 µM],111.8%
O=C(O)c1ccc(-c2noc(-c3ccccc3F)n2)cc1,.,.,.,24.3%,.,-4.8%
Cc1ccc(-c2cn3c(n2)sc2cc(C(=O)NC4CCCCCC4)ccc23)c(C)c1,.,.,-0.5%,50.6%,-1.5%[59 µM],1.6%
Cn1c(CNC(=O)CSc2n[nH]c(-c3ccccc3Cl)n2)nc2ccccc21,.,.,4.1%,25.3%[57 µM],28.2µM*,-26.9%
O=C(NCc1cccs1)c1ccc2c(c1)sc1nc(-c3ccc(F)cc3)cn12,.,.,-16.9%,42.0%,10µM*,-19.1%
Cc1ccccc1NC(=S)N/N=C1\CC(C)(C)Oc2ccc(O)cc21,-28.3,?,?,?,35.5µM*,39.8µM*
N#Cc1cc(C#N)c(SCC(=O)N2CC(=O)Nc3ccccc32)nc1N,-16.7,.,-0.8%,41.9%,?,-25.8%
CN(C)C1(CN=Cc2cc(Cl)cc([N+](=O)[O-])c2O)CCCCC1,-2.9,-2.4,44.7µM*,?,?,39.8µM*
